# Only some compounds are listed: those with a hit (about 1.3% of all), similar ones and a draw of the others.
# TrxR1 inh = inhibitors of rat thioredoxin reductase 1; O89049; recombinant rTrxR1, NADPH fluorescence consumption, selenite substrate; Potency, µM (titrated, usually from 114 µM), hits mostly inhibitors; 390,000 tested, 1% active; also: nearly all actives have a fitted effect of over 65% in size
#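 Rat TrxR1 (90 nM in the dispensed reagent) was pre-reduced with 400 uM NADPH for 5 min at room temperature, then incubated with compound for 15 min. After 400 uM selenite was added, NADPH fluorescence (Ex 340/Em 450 nm) was followed for 8 min.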
# GCN5L2 inh = inhibitors of human GCN5L2 histone acetyltransferase | GCN5L2 HAT assay, ThioGlo1 CoA-SH fluorescence | Potency, µM (doses to about 58.9 µM), most hits filed as inhibitors | 390,000 tested, 0.21% active | AID 504327
# Target sequence (Q92830 whole entry, looked up): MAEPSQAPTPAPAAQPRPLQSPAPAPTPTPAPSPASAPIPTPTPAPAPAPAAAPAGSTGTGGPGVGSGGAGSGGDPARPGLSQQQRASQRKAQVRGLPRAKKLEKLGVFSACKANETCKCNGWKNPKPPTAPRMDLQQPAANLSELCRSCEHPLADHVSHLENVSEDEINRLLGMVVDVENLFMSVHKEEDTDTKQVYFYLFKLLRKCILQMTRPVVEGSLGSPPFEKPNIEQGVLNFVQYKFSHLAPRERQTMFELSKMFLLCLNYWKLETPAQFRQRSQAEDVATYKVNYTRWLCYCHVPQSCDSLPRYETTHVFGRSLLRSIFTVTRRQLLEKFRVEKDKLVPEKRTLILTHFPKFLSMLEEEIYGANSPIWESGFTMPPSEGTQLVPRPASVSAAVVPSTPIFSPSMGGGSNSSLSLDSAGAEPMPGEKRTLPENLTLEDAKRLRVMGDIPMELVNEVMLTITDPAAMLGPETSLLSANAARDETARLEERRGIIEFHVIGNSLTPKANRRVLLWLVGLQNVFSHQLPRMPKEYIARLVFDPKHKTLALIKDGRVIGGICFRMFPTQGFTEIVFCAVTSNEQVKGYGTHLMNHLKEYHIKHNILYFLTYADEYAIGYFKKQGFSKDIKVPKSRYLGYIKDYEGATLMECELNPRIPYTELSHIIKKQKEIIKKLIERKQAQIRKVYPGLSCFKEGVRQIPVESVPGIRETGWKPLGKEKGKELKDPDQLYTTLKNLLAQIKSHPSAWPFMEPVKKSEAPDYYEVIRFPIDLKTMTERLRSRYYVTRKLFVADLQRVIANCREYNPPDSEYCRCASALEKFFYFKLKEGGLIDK
#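 Enzyme at 20nM final was mixed with library compounds for 15 min at room temperature. Peptide H3(1-25) at 75uM, acetyl-CoA at 70uM and ThioGlo1 at 50uM were then added. Plates were read immediately and after 20 min (Ex340nm/Em540nm).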
# Giardia killer = kills Giardia lamblia | AID 540267 | Giardia lamblia trophozoite viability | 340,000 tested, 0.15% active | activity change, % at 7.66 µM, hits read low; in the data active = activity change below about -80%; inconclusive = between about -30% and that limit;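 also: parasites exposed to compound for two days anaerobically before the ATP read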
#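 Giardia lamblia trophozoites (100 cells/well) were incubated with compounds for 48 h at 37 deg C under anaerobic conditions. Viability was read as ATP content by one-step luminescence after 15-30 min at room temperature.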
# GALK inhibitor = inhibitors of human galactokinase; P51570; Purified GALK, Kinase-Glo residual ATP luminescence; Potency, µM (titrated, usually from 57.5 µM), most hits filed as inhibitors; 270,000 tested, 0.007% active; AID 1868
#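 5 nM enzyme, 35 uM ATP, 100 uM galactose, 20 mM HEPES pH8.0, 5 mM MgCl2; 1 h RT; residual ATP by Kinase-Glo Plus luminescence, qHTS format.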
# Pin1 inh = inhibitors of human Pin1. Pin1 FP peptide displacement, HiFluor488, 10 min. 390,000 tested, 0.009% active. Potency, µM (series often up to 115 µM), usual class: inhibitors; active = well fitted inhibition curve with a large enough effect in the polarisation, with a control signal flat, not every such curve was filed as active; inconclusive = small, poorly fitted or top-dose-only effect, or effect the other way, or a change in a side signal; inactive = no such curve, though single readings can be large or run the other way; the % refers to the polarisation
# TrxR1 substrate = rat thioredoxin reductase 1 substrate activity. purified TrxR1 substrate turnover, NADPH consumption readout. 390,000 tested, 0.01% active. Potency, µM (doses to about 114 µM). O89049; also: nearly all actives have a fitted effect of over 50% in size
#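 Rat TrxR1, dispensed at 90 nM, was prereduced with 400 uM NADPH (final) for 5 min at ~22 deg C, then incubated with compound 15 min before 400 uM selenite. A first-read NADPH fluorescence drop versus no-compound background flagged substrates.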
# Hits are given with their value; - = inactive; ? = inconclusive; . = no result given; [ ] = dose if it differs, or a comment. Unless noted, calls follow the shape of the dose curve; as a rule, active = well fitted curve in the direction sought with a large enough effect; inconclusive = small, poorly fitted or top-dose-only effect, or another doubt; inactive = no such curve, though single readings can be large; an effect the other way counts as inactive or inconclusive.
SMILES,TrxR1 inh,GCN5L2 inh,Giardia killer,GALK inhibitor,Pin1 inh,TrxR1 substrate
COc1cc(OC)c2c(c1C(CCN1CCCC1)c1ccc(N(C)C)cc1)OC(=O)CC2c1ccc(N(C)C)cc1 (stereo not given),?,.,-,.,-,-
Cc1ccc(OC(=O)c2ccc([N+](=O)[O-])cc2Cl)cn1,?,-,-,-,-,-
COc1ccc(C(=O)c2no[n+]([O-])c2C(=O)c2ccc(OC)cc2)cc1,0.63µM,?,-,-,.,-
Cc1ccc(C2Nc3cccc4cccc(c34)N2)s1,22µM,-,-,-,-,-
CC(C)(C)OC(=O)N1CC=C2C(C#N)=C(N)C(C#N)(C#N)[C@H](c3cccnc3)[C@H]2C1,40µM,-,-,-,?,-
NC(=O)c1cc([N+](=O)[O-])ccc1NCc1ccc(O)cc1,-,-,-,.,-,-
COc1ccccc1-c1cn(-c2ccccc2)c(=S)[nH]1,-,?,-,-,-,-
CC(=O)OCCN(C)c1cc(SC(C)C)c2nonc2c1[N+](=O)[O-],3.2µM,-,-,-,-,-
O=C(C=Cc1ccccc1)c1cccs1,70.8µM,.,-,.,-,-
Nc1ncnc2c1nc(Br)n2C1OC2COP(=O)(O)O[C@@H]2C1O (stereo not given in full),-,-,.,.,.,-
CC(=O)OCON[N+]([O-])=NC1CCCCC1,-,.,-,.,-,-
CCOC(=O)N1CCN([N+]([O-])=NOc2cc(O/N=[N+](\[O-])N(CC)CC)c([N+](=O)[O-])cc2[N+](=O)[O-])CC1,12.6µM,.,-,.,-,-
CCOC(=O)c1c(C)oc2c1c(C(c1cccnc1)N1CCCCC1)c(O)c1ccccc12 (stereo not given),7.1µM,-,-,-,-,-
COc1ccccc1NC(=O)CSc1ccc(-c2ccco2)nn1,50µM,?,-,-,-,-
COc1ccc(CNC(=O)CCS(=O)(=O)c2cccc3nonc23)cc1,11µM,-,-,-,-,-
NC(=O)CSc1oc(-c2ccco2)nc1S(=O)(=O)c1ccccc1,39.8µM,-,-,-,-,-
COc1ccc(NC(=O)Cn2ncc3c4ccccc4n(Cc4ccccc4)c3c2=O)cc1OC,-,-,.,.,-,-
NS(=O)(=O)c1cc(C(=O)OCC(=O)Nc2ccc(Cl)cc2[N+](=O)[O-])ccc1Cl,-,-,-,-,-,-
O=C(NC(=S)Nc1ccc(F)cc1)c1ccc2c(c1)OCCO2,?,-,-,-,-,-
CCCC1Nc2ccc(C(=O)O)cc2C2C=CCC12 (stereo not given),50.1µM,-,-,-,?,-
Cc1ccc(C)c(N2CCN(c3nc4ccccc4n4nnnc34)CC2)c1,-,-,.,.,?,-
Cc1ccccc1NC(=O)c1ccc([N+](=O)[O-])o1,-,-,?,-,-,-
O=C(NC12CC3CC(CC(C3)C1)C2)c1ccc(Br)o1,-,-,-,-,-,-
COc1ccc(CCC(=O)NCc2ccco2)cc1,11µM,-,-,-,-,-
C=CCOc1ccc(C2/C(=C(\O)c3ccc(F)cc3)C(=O)C(=O)N2CCCN(C)C)cc1 (stereo not given),35µM,-,-,-,-,-
SMILES,TrxR1 inh,GCN5L2 inh,Giardia killer,GALK inhibitor,Pin1 inh,TrxR1 substrate
Cn1ncc2cc(NC(=S)NC(=O)c3ccccc3)ccc21,25µM,-,-,-,-,-
CCc1cccc(N2C(=O)CS(=O)(=O)C23C(=O)N(Cc2ccccc2)c2ccc(C)cc23)c1 (stereo not given),-,-,.,.,-,-
CCN(CC(=O)NC1CCS(=O)(=O)C1)S(=O)(=O)c1ccc(Cl)c(C(F)(F)F)c1 (stereo not given),-,-,-,.,-,-
O=C(COC(=O)c1ccccc1)Nc1ccc(Cl)cn1,-,-,-,-,-,-
CCCc1cc(=O)oc2cc(C)cc(OCC(=O)Nc3ccc(S(N)(=O)=O)cc3)c12,20µM,-,-,-,-,-
CC(=O)Oc1ccc(N2C(=O)C3C4C=CC(CO)(O4)C3C2=O)cc1 (stereo not given),3.2µM,?,-,-,-,-
O=C(OCCF)N1CCN(/[N+]([O-])=N/Oc2ccc([N+](=O)[O-])cc2[N+](=O)[O-])CC1,7.08µM,.,.,.,.,-
CC(C)(C)n1ncc2c(=O)n(Cc3cccc(OC(F)(F)F)c3)cnc21,-,.,.,.,.,-
CC(=O)OCCNc1cc(SC(C)C)c2nonc2c1[N+](=O)[O-],-,-,-,-,-,-
O=C(CCS(=O)(=O)c1nc(-c2cccs2)cc(C(F)(F)F)n1)Nc1ccc(Br)cc1,-,-,.,.,-,-[2.29 µM]
COc1cc(OC)c(NC(=O)c2cc3ccccc3cc2O)cc1Cl,-,.,-,.,-,-
O=C(NCS(=O)(=O)c1ccccc1)c1ccccc1,45µM,-,-,-,-,-
O=C(CS(=O)c1ccccc1[N+](=O)[O-])Oc1ccc(Br)cc1 (stereo not given),?,-,-,-,-,-
CCC(=O)OCOc1ccc(/C=C2/CCC(CN(C)C)C2=O)cc1 (stereo not given),1.1µM,.,-,.,-,-
Nc1ccc(N2CCCCC2)c2nonc12,?,-,-,-,.,50.1µM
CC(=O)/C=C/n1c(=S)oc2ccccc21,3.2µM,-,-,-,-,-
O=C1NCCCC2c3c(cc(Br)c(O)c3Br)OC12N1CCCCC1 (stereo not given),25µM,-,-,-,-,-
O=C(CSc1ccc(C(F)(F)F)cn1)Nc1ccccc1,?,-,-,-,-,-
CCOC(=O)C(CS)NCCN[C@@H](CS)C(=O)OCC (stereo not given in full),.,20µM,.,.,.,.
CCOc1ccccc1NC(=O)CSc1nccn1Cc1ccc(F)cc1,-,-,.,.,-,-
O=C(NC(=S)Nc1ccc2c(c1)OCCO2)c1ccccc1,7.1µM,-,-,-,-,-
Cc1ccc(-n2nc(-c3ccco3)cc2C(=O)O)cc1,?,-,-,-,?,-
CCc1nnc(NC(=O)c2nc(S(=O)(=O)Cc3ccc(C)cc3)ncc2Cl)s1,44.7µM,-,-,-,-,-
c1c[nH]c(C2CCN(c3ncc(-c4ccc5c(c4)OCCCO5)s3)CC2)n1,.,.,.,.,-,.
N#CCCCN1C(=O)C(=C(C#N)C#N)c2ccccc21,12.6µM,-,-,-,-,-
SMILES,TrxR1 inh,GCN5L2 inh,Giardia killer,GALK inhibitor,Pin1 inh,TrxR1 substrate
CCOc1ccc(/C=C2\CCC(C3CCCC3)C2=O)cc1 (stereo not given),-,-,-,.,-,-
CCC(C)Cn1cnc2c(Sc3c([N+](=O)[O-])ncn3C)nc(N)nc21 (stereo not given),2.8µM,.,-,.,-,-
COCCNC(=O)C1Nc2ccc(C(F)(F)F)cc2C2C=CCC12 (stereo not given),-,.,-,.,-,-
CCOc1ccccc1NC(=O)N1CCN(C)c2ncccc21,-,-,.,.,-,-
CC(Oc1ccccc1)C(=O)N[C@@H]1C(=O)N2[C@@H]1SC(C)(C)[C@@H]2C(=O)OCc1ccccc1 (stereo not given in full),50µM,.,.,.,.,-
C[C@@H]1C(=O)N(S(=O)(=O)c2ccccc2[N+](=O)[O-])[C@H]1c1ccc(-c2ccccc2)cc1,-,.,-,.,-,-

# Source: PubChem (National Center for Advancing Translational Sciences (NCATS))
